Assay results reported in PubChem BioAssay (NCI).
This is part of a sample that, as a whole, favours compounds with a hit. Of some 83,000 tested, about 20% had one in any assay.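 How to read the values: 0–100, growth inhibition (40 = 60% inhibited); 0, no net growth; -100 to 0, cell death (-40 = 40% of starting cells died; -100 = all dead).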 Values without a mark were called inactive. Active and inactive are the calls of the source. How the source made its calls: active means growth percent below 10; inactive means the rest.

Test system: HOP-92 NSCLC
Assay: NCI-60 one-dose screen, 48 h (100 = growth as untreated, 0 = no growth, -100 = all killed)
Settings: 10 µM unless noted

| SMILES | growth |
| --- | --- |
| O=C(c1nc2ccccc2[nH]1)C1C(c2ccc(F)cc2)C2CC3CCCCC3N2[C@@]12C(=O)Nc1ccc(Cl)cc12 (stereo not given in full) | 44.2% |
| COc1ccc(/C=C/C(=O)c2ccc3cc(OC)c(OC)cc3c2)cc1OC | 51.4% |
| O=c1oc2ccc(F)cc2c(=O)n1-c1ccc(Br)cc1F | -15.2% (active) |
| COc1cc(/C=C2\CN(S(=O)(=O)c3ccccc3)C/C(=C\c3cc(CN4CCCC4)c(O)c(OC)c3)C2=O)cc(CN2CCCC2)c1O | -11.3% (active) |
| CC(C)C[C@H](C(=O)N[C@@H](C)C(N)=O)N1CC=CCN(O)S1(=O)=O | 116% [5 µM] |
| CN(C)CCCNCc1ccc(-c2ccc(F)c(Cl)c2)o1 | 35.7% |
| O=c1oc2ccc(-c3ccc(F)cc3F)cc2c(=O)n1-c1cccc(C(F)(F)F)c1 | -26.6% (active) |
| O=C(N=Nc1c(O)[nH]c2ccccc12)c1oc2ccccc2c1CN1CCN(c2ccccc2)CC1 | -12% (active) |
| O=C(Nc1ccc(Br)cc1F)c1cc(F)ccc1O | -11.3% (active) |
| COc1cc(NC(=O)CCSc2nc3ccccc3c(=O)n2Cc2ccccc2)cc(OC)c1OC | 54.5% |
| O=C(Nc1ccc(I)cc1F)c1cc(F)ccc1O | -9.55% (active) |
| COc1nccc2cc3c(=O)n4c(cc5ccccc54)c(=O)n3c12 | 118% |
| O=C(COc1cc(O)c2c(=O)cc(-c3ccccc3)oc2c1)Nc1ccccc1 | 89.9% |
| O=c1oc2ccc(-c3ccc(F)cc3F)cc2c(=O)n1-c1ccc(Cl)c(C(F)(F)F)c1 | -29.4% (active) |
| CCN1CCN(c2cc(C)c3cc(NC(=O)c4ccc(OC)c(OC)c4)ccc3n2)CC1 | 56.4% |
| COc1ccc(Cn2c(Br)c3c(c2-c2cc(OC)c(OC)c(OC)c2)CCc2sc(NC(C)=O)nc2-3)cc1 | 65.5% |
| COc1ccccc1C(=O)O/N=C(\N)Cc1cccc2ccccc12 | 91% |
| O=C(Nc1ccc(Cl)cc1F)c1cc(I)ccc1O | -24.6% (active) |
| O=C(O)CCC(=O)c1ccc(C2CCCCCC2)cc1 | 99.7% |
| CCCCOCc1cc(CN2CCN(C)CC2)c(O)c2ncccc12 | 57.9% |
| COC(=O)/C(CCC=C(C)C)=C1\[C@@H](OC(C)=O)C[C@@]2(C)[C@H]1C[C@@H](O)[C@H]1[C@@]3(C)CC[C@H](NCc4ccccc4)[C@@H](C)[C@@H]3CC[C@@]12C | 48.8% |
| O=C(NC1C(O)OC(CO)C(O)C1O)NS(=O)(=O)c1ccc(Cl)cc1 (stereo not given) | 101% |
| O=C(Nc1ccc(Br)cc1F)c1cc(Cl)ccc1O | -18.8% (active) |
| CCOC(=O)c1c(C=O)nc2ccccc2c1/C=C/c1ccc(Cl)cc1 | 92.8% |
| COc1cccc2cc(N(C)c3nc(C)nc4ccsc34)ccc12 | 8.89% (active) |
| COc1cc(/C=C/C(=O)c2c(C)nc3ccccc3c2/C=C/c2ccccc2)cc(OC)c1OC | 14.6% |

Test system: NCI-H522 lung
Assay: as above
Settings: 10 µM unless noted

| SMILES | growth |
| --- | --- |
| COC(=O)[C@@H]1CCCN1C(=O)[C@H]1CCCN1C(=O)[C@@H](Cc1c[nH]c2ccccc12)NC(=S)Nc1cc(C(F)(F)F)cc(C(F)(F)F)c1 | 69.8% |
| Cc1ccc(F)cc1NC(=O)c1cc(Cl)ccc1Nc1ccccc1 | 47.7% |
| CC1=C(C(=O)OCC2CCN(C(=O)OC(C)(C)C)CC2)[C@@H](c2cccc(C#N)c2)C2=C(CC(C)(C)CC2=O)N1 | 29.6% |
| CCCCCCc1cc2cc(-c3csc(/C=C/c4ccccc4)n3)c(=O)oc2cc1O | -30.7% (active) |
| COc1ccc(Br)c(/C=C2\SC(=Nc3ccc(O)cc3)NC2=O)c1 | 77.2% |
| COc1ccc(Cn2c(Br)c3c(c2Br)-c2nc(N)sc2CC3)cc1 | 2.16% (active) |
| COC(=O)c1cc2c(n1Cc1ccccc1)-c1oncc1CCC2 | 39.1% |
| CCOC(=O)c1sc(-c2ccc(OS(=O)(=O)c3ccccc3[N+](=O)[O-])c(C=O)c2)nc1C | 18.8% |
| Clc1ncccc1Nc1ccc2nnc(-c3ccncc3)n2n1 | -58.6% (active) |
| O=C1NC(=O)C(=Cc2cn(Cc3cn(Cc4ccc(Cl)cc4Cl)nn3)c3ccccc23)C(=O)N1 | 77.7% |
| CCCCCCn1c(=N)n(CC(O)COc2cccc(C)c2)c2ccccc21 (stereo not given) | -74.5% (active) |
| O=C(Nc1ncc(Cc2cccc(C(F)(F)F)c2)s1)C1COc2ccccc2O1 (stereo not given) | 67.8% |
| CN1C(=O)N(C)C2C1NN=c1s/c(=C\c3ccc([N+](=O)[O-])cc3)c(=O)n12 (stereo not given) | 43.6% |
| O=C(c1nc2ccccc2[nH]1)C1C(c2ccc(F)cc2)C2CC3CCCCC3N2[C@@]12C(=O)Nc1ccc(Cl)cc12 (stereo not given in full) | 57.3% |
| COc1ccc(/C=C/C(=O)c2ccc3cc(OC)c(OC)cc3c2)cc1OC | 31.9% |
| O=c1oc2ccc(F)cc2c(=O)n1-c1ccc(Br)cc1F | -17.9% (active) |
| COc1cc(/C=C2\CN(S(=O)(=O)c3ccccc3)C/C(=C\c3cc(CN4CCCC4)c(O)c(OC)c3)C2=O)cc(CN2CCCC2)c1O | -26.3% (active) |
| CC(C)C[C@H](C(=O)N[C@@H](C)C(N)=O)N1CC=CCN(O)S1(=O)=O | 91.7% [5 µM] |
| CN(C)CCCNCc1ccc(-c2ccc(F)c(Cl)c2)o1 | 19.5% |
| O=c1oc2ccc(-c3ccc(F)cc3F)cc2c(=O)n1-c1cccc(C(F)(F)F)c1 | -10.7% (active) |

| SMILES | growth |
| --- | --- |
| O=C(N=Nc1c(O)[nH]c2ccccc12)c1oc2ccccc2c1CN1CCN(c2ccccc2)CC1 | 20.4% |
| O=C(Nc1ccc(Br)cc1F)c1cc(F)ccc1O | -1.14% (active) |
| COc1cc(NC(=O)CCSc2nc3ccccc3c(=O)n2Cc2ccccc2)cc(OC)c1OC | 4.12% (active) |
| O=C(Nc1ccc(I)cc1F)c1cc(F)ccc1O | -15.8% (active) |
| COc1nccc2cc3c(=O)n4c(cc5ccccc54)c(=O)n3c12 | 93.7% |
| O=C(COc1cc(O)c2c(=O)cc(-c3ccccc3)oc2c1)Nc1ccccc1 | 81.5% |
| O=c1oc2ccc(-c3ccc(F)cc3F)cc2c(=O)n1-c1ccc(Cl)c(C(F)(F)F)c1 | -12.4% (active) |
| CCN1CCN(c2cc(C)c3cc(NC(=O)c4ccc(OC)c(OC)c4)ccc3n2)CC1 | 51.8% |
| COc1ccc(Cn2c(Br)c3c(c2-c2cc(OC)c(OC)c(OC)c2)CCc2sc(NC(C)=O)nc2-3)cc1 | 13.4% |
| COc1ccccc1C(=O)O/N=C(\N)Cc1cccc2ccccc12 | 85% |
| O=C(Nc1ccc(Cl)cc1F)c1cc(I)ccc1O | -9.32% (active) |
| O=C(O)CCC(=O)c1ccc(C2CCCCCC2)cc1 | 87.5% |
| CCCCOCc1cc(CN2CCN(C)CC2)c(O)c2ncccc12 | 24.9% |
| COC(=O)/C(CCC=C(C)C)=C1\[C@@H](OC(C)=O)C[C@@]2(C)[C@H]1C[C@@H](O)[C@H]1[C@@]3(C)CC[C@H](NCc4ccccc4)[C@@H](C)[C@@H]3CC[C@@]12C | 80% |
| O=C(NC1C(O)OC(CO)C(O)C1O)NS(=O)(=O)c1ccc(Cl)cc1 (stereo not given) | 100% |
| O=C(Nc1ccc(Br)cc1F)c1cc(Cl)ccc1O | -8.76% (active) |
| CCOC(=O)c1c(C=O)nc2ccccc2c1/C=C/c1ccc(Cl)cc1 | 78.8% |
| COc1cccc2cc(N(C)c3nc(C)nc4ccsc34)ccc12 | -15.2% (active) |
| COc1cc(/C=C/C(=O)c2c(C)nc3ccccc3c2/C=C/c2ccccc2)cc(OC)c1OC | -21% (active) |
